# Screen size: about 16,000 compounds; about 5,100 (32%) were called active. Another 25% or so got no clear call; they are omitted. Calls come from the whole dose curve; as a rule, active = well fitted curve in the direction sought with a large enough effect; inconclusive = small, poorly fitted or top-dose-only effect, or effect the other way; inactive = no such curve, though single readings can be large or run the other way. The list shows a part of the results.
# Molecular target: Cytochrome P450 3A4 (Homo sapiens) (UniProt P08684)
# Assay: Cytochrome panel assay with activity outcomes
# Settings: recombinant CYP, pro-luciferin dealkylation, luminescence, p450-cyp3a4; series mostly up to 57.1 µM
# % is set by controls: 0 for no effect and ±100 for the full control effect.
# Sequence of Cytochrome P450 3A4 (Homo sapiens) (P08684 whole entry, looked up): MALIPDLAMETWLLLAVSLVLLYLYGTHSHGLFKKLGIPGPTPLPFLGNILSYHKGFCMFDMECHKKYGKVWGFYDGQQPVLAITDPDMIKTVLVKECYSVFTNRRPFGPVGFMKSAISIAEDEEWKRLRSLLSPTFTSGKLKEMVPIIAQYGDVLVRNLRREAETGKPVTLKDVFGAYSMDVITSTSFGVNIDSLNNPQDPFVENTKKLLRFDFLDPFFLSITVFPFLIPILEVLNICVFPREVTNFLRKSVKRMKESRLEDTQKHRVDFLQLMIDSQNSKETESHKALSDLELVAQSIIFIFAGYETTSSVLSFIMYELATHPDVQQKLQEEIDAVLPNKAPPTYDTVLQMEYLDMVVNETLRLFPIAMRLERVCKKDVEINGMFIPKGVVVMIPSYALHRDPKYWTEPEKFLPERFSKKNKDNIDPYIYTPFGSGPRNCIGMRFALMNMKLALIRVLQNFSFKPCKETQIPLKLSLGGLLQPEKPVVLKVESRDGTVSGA
SMILES,AC50,"activity, negative = inhibition"
CS(=O)(=O)Nc1cccc(-c2nc(NCc3ccccc3)c3ccccc3n2)c1,3.16 µM (active),–
N#C[C@H](Cc1ccc(O)cc1)c1ccc(O)cc1,12.6 µM (active),–
O=P(O)(CCP(=O)(O)c1ccccc1)c1ccccc1,–,-3.78% [at 11.4 µM] (inactive)
CC(N)=NCc1cccc(CN)c1,inactive,–
COc1cc2c(cc1C(F)(F)F)N(C(=O)Nc1cc(F)cc(-c3cccnc3)c1)CC2,2.51 µM (active),–
Cc1cccc(C)c1NC(=O)C(NC=O)c1ccccc1Cl (stereo not drawn),10 µM (active),–
Cc1[nH]c2ccccc2c1-c1cc(-c2cc(-c3c(C)[nH]c4ccccc34)on2)no1,–,-5.38% [at 11.4 µM] (inactive)
Cc1cccc(NC(=O)N(Cc2nc3ccccc3c(=O)[nH]2)C2CCCC2)c1,15.8 µM (active),–
Cc1ccccc1CNc1ncnc2c1ncn2[C@@H]1O[C@@H](CO)[C@H](O)[C@@H]1O,inactive,–
O=C1c2ccccc2C(Cc2ccncc2)(Cc2ccncc2)c2ccccc21,0.501 µM (active),–
O=C(NC(=S)N(CCCCO)C1CCCCC1)c1sc2ccccc2c1Cl,3.16 µM (active),–
COc1ccc(-c2cn3c(C)c(C(=O)NCCN4CCOCC4)sc3n2)cc1,12.6 µM (active),–
CN(C)c1ccc(/C=C2/C(=O)Nc3ccccc32)cc1,10 µM (active),–
CN(C)CCCn1cc(C2=C(c3c[nH]c4ccccc34)C(=O)NC2=O)c2ccccc21,12.6 µM (active),–
C[N+]1(CCOc2ccc([N+](=O)[O-])cc2)CCOCC1,inactive,–
O=C(O)c1cccnc1,inactive,–
O=[N+]([O-])c1ccc(NN=C2c3ccccc3Cc3ccccc32)c([N+](=O)[O-])c1,–,-5.06% [at 11.4 µM] (inactive)
O=C(CSc1ccc(Cl)cc1)Nc1cccc(NC(=O)c2ccco2)c1,–,-17.5% [at 11.4 µM] (inactive)
CCN1CCN(C(=O)N[C@H](C(=O)N[C@@H]2C(=O)N3C(C(=O)O)=C(CSc4nnnn4C)CS[C@@H]23)c2ccc(O)cc2)C(=O)C1=O,inactive,–
CC(C)NC[C@H]1CCc2cc(CO)c([N+](=O)[O-])cc2N1,–,-14.3% [at 25.6 µM] (inactive)
NC(=O)C[C@H](N)C(N)=O,–,2.14% [at 11.4 µM] (inactive)
CC(C)CCN1C(=O)c2ccc(-c3nc4ccccc4c(=O)o3)cc2C1=O,–,-5.78% [at 11.4 µM] (inactive)

SMILES,AC50,"activity, negative = inhibition"
CC(=O)OC[C@@H]1O[C@@H](O/N=C2/C[C@@H](O)[C@@H](O)[C@@H]3[C@@H]4C(=O)N(C5CCCCC5)C(=O)[C@H]4CC[C@@H]23)[C@H](OC(C)=O)[C@H](OC(C)=O)[C@@H]1OC(C)=O,–,-21.5% [at 11.4 µM] (inactive)
NC/C=C\C(=O)O,inactive,–
COc1ccc(CNc2nc(-c3cccc(C#N)c3)nc3ccccc23)c(OC)c1,2.51 µM (active),–
CCn1c(SCC(=O)Nc2ccc3c(c2)OCCO3)nc2c(c1=O)SC(C)C2 (stereo not drawn),10 µM (active),–
O=S(=O)(c1ccccc1)N1CCC2(CCCN(Cc3nccs3)C2)CC1,3.16 µM (active),–
N#CCCn1c(=O)c(-c2ccc(F)cc2)nc2cnc(N3CCOCC3)nc21,inactive,–
COC(=O)[C@@]1(Cc2ccc(F)cc2)[C@H]2c3cc(C(=O)N4CCCC4)n(CCc4c[nH]c5ccccc45)c3C[C@H]2CN1C(=O)c1ccccc1,1 µM (active),–
Cc1cc(C(=O)N[C@@H](c2ccccc2)[C@]2(C)C[C@H]2[C@@H](C)C(=O)Nc2ccc3ccccc3c2)n(C)n1,0.794 µM (active),–
OC(CN1CCCCC1)CN1CCCCC1,inactive,–
CCOc1cc2[nH]c(=O)n(CCC(=O)NCc3ccc(OC)cc3)c(=O)c2cc1OCC,3.55 µM (active),–
COc1ncc2nc(-c3cccc(C#N)c3)c(=O)n(CCC#N)c2n1,25.1 µM (active),–
CC(=O)[C@H](C(=N)C#N)C(=O)Nc1ccccc1,–,3.78% [at 11.4 µM] (inactive)
Cc1ccccc1Oc1ncnc2sccc12,inactive,–
Cc1noc(NS(=O)(=O)c2ccc(N/C=C\C(=O)c3ccc4c(c3)OCO4)cc2)c1C,14.1 µM (active),–
O=c1cnc2cnc(Nc3ccccc3)nc2n1CCc1ccccc1,inactive,–
COCC(=O)N1CCC2(CCCN(C(=O)Nc3ccccc3)C2)CC1,inactive,–
CCCCCC(=O)N1CCCC(c2nc(-c3ccc(OC)cc3)no2)C1 (stereo not drawn),7.08 µM (active),–
COc1cccc(CNc2ccc3nc(-c4ccc(N)cc4)c(OC)n3n2)c1,5.01 µM (active),–
Cc1ncc([N+](=O)[O-])n1CCO,–,-4.85% [at 25.6 µM] (inactive)
CCNc1ncc2nc(-c3ccccc3)c(=O)n(Cc3cccc(OC)c3)c2n1,10 µM (active),–
FC(F)(F)c1cnc(N2CCC(=NOCc3ccc(Cl)cc3)CC2)c(Cl)c1,inactive,–
CCOc1cc(/C=N/NC(=O)CN2CCCCC2)ccc1OCc1ccccc1,–,-6.35% [at 2.29 µM] (inactive)

SMILES,AC50,"activity, negative = inhibition"
CNc1csc(C)c(C)c1=O,inactive,–
Cc1c2cnccc2c(C)c2c1c1ccccc1n2CCOC(=O)c1ccccc1,0.631 µM (active),–
CC12CCC(C(=O)O)(C/C1=N\O)C2(C)C (stereo not drawn),inactive,–
N=c1ccn2c(n1)O[C@H]1[C@@H](OP(=O)(O)O)[C@H](CO)O[C@H]12,–,-6.24% [at 11.4 µM] (inactive)
COc1ccc2[nH]c(=O)c(CN(CCc3ccccc3)C(C)=O)cc2c1,17.8 µM (active),–
CCn1c(COc2ccc(C)cc2)nnc1SCc1ccc(C#N)cc1,2 µM (active),–
CS(=O)(=O)N1CCC2(CCCN(c3ncccn3)C2)CC1,inactive,–
CCC(=O)Nc1ccc(/C(C)=N\NS(=O)(=O)c2ccc(C)cc2)cc1,–,-25.1% [at 2.29 µM] (inactive)
COc1ccc(CNc2nc(-c3cccc(NS(C)(=O)=O)c3)nc3ccccc23)c(OC)c1,2.51 µM (active),–
CCCCNC(=O)Cc1coc2ccc3ccccc3c12,4.47 µM (active),–
Cc1nc(-c2cccnc2)sc1C(=O)Nc1ccc(F)cc1F,15.8 µM (active),–
C=CCSc1nc(C)cc(/C=C\c2ccccc2)c1C#N,4.47 µM (active),–
CCCCNC(=O)C(=O)c1ccccc1NC(C)=O,inactive,–
CN(C(=O)c1cnc(N2CCN(c3ncccn3)CC2)c2ccccc12)c1ccc(Cl)cc1,–,28.1% [at 11.4 µM] (inactive)
NCCNc1ncnc2ccc(Cl)cc12,–,-27.5% [at 11.4 µM] (inactive)
COCC(=O)N1CCC[C@@]2(CCN(c3ncccn3)C2)C1,inactive,–
Brc1ccc(C2=Nn3c(nnc3-c3cccnc3)SC2)s1,3.55 µM (active),–
CC(C)(CS)C(=O)N1CCC[C@H]1C(=O)O,–,3.01% [at 25.6 µM] (inactive)
CC[n+]1c(P(=O)([O-])c2ccccc2)[nH]c2ccccc21,–,-3.39% [at 2.29 µM] (inactive)
COC(=O)c1ccccc1OCC(=O)N1CCN(c2ccc(OC)cc2)CC1,–,-29.6% [at 11.4 µM] (inactive)
COc1ccc(NC(=O)COC(=O)c2c(-c3ccccc3)noc2C)cc1,7.08 µM (active),–
CCCCCCN1Cc2ccccc2C1,inactive,–

SMILES,AC50,"activity, negative = inhibition"
O=C(NC1CCCCC1)C(c1ccccc1)N1CCOCC1 (stereo not drawn),11.2 µM (active),–
Cc1cc(N2CCOCC2)ncc1[N+](=O)[O-],–,8.16% [at 2.29 µM] (inactive)
Cc1cc2nc([C@H](C)C(=O)c3ccc(Cl)cc3)c(=O)[nH]c2cc1C,–,-25.9% [at 11.4 µM] (inactive)
N#C/C(=C\c1ccc(Cl)cc1)c1nc2ncccc2[nH]1,–,-7.91% [at 2.29 µM] (inactive)
O=C(O)COc1ccc(OCCNC[C@@H](O)COc2ccccc2)cc1,inactive,–
O=C1NCCN1Cc1ccccc1F,15.8 µM (active),–
COc1cc(/C=C(\C#N)c2nc3c(s2)CC(C)CC3)ccc1O (stereo not drawn),25.1 µM (active),–
Cc1ccc(-c2c3c(nc4sc(C(N)=O)c(N)c24)CCC3)cc1,–,0.806% [at 2.29 µM] (inactive)
Cc1ccc(C)c(S(=O)(=O)NC(C)C(=O)Nc2ccc(-c3nc4ccccc4s3)cc2)c1 (stereo not drawn),3.55 µM (active),–
COc1ncc2nc(-c3cn(C)c4ccccc34)c(=O)n(CCC#N)c2n1,6.31 µM (active),–
c1cncc(-c2cncnc2-n2ccnc2)c1,7.94 µM (active),–
CCOC(=O)N1CCN(C(=O)c2ccc(OC)c(OC)c2)CC1,inactive,–
c1cncc(-c2nc(NCc3cccs3)c3ccccc3n2)c1,2 µM (active),–
CN(C)C(=O)c1ccc(-c2ccc3ncnc(NC4CCNCC4)c3c2)cc1,inactive,–
CC(=O)N1CCC2(CC1)CN(C(=O)Nc1cccc(C#N)c1)C2,inactive,–
O=C(Nc1ccccc1)N1CCOCC1,inactive,–
O=C(Cc1ccc(Cl)cc1)Nc1cccc(-c2nnc(-c3ccco3)o2)c1,7.94 µM (active),–
COc1ccc(Nc2cc(=O)n(C3CCCCC3)c(=O)[nH]2)c(OC)c1,12.6 µM (active),–
Nn1c(SCC(=O)N2CCOCC2)nnc1-c1ccccc1Cl,inactive,–
COc1ccccc1CN1CC[C@@]2(CCCN(C(=O)c3ccco3)C2)C1,20 µM (active),–
O=C(O)c1nn(-c2ccccc2-c2n[nH]c(=O)[nH]c2=O)c(=O)[nH]c1=O,–,-2.84% [at 11.4 µM] (inactive)
C[C@@H]1O[C@@H](O)[C@@H](O)[C@H](O)[C@H]1O,–,-3.34% [at 11.4 µM] (inactive)
